Hit rate of the full screen: of about 220,000 compounds, about 16,000 (7.3%) were called active. A call without a number means that no potency is given here. Not shown: some 25% with an inconclusive outcome. This is one part of a sample in which actives are shown more often than they occur. Unmarked numbers belong to inactive results. Calls follow the shape of the dose curve; as a rule, active = well fitted inhibition curve with a large enough effect (not every such curve was filed as active); inconclusive = small, poorly fitted or top-dose-only effect, or another doubt; inactive = no such curve, though single readings can be large or run the other way.
What follows are compounds tested against Aldehyde dehydrogenase 1A1 (Homo sapiens) (UniProt P00352) (assay: qHTS Assay for Inhibitors of Aldehyde Dehydrogenase 1 (ALDH1A1)). Conditions: Purified ALDH1A1, NADH fluorescence, propionaldehyde substrate; series mostly up to 75.3 µM.
Sequence of Aldehyde dehydrogenase 1A1 (Homo sapiens) (P00352 whole entry, looked up): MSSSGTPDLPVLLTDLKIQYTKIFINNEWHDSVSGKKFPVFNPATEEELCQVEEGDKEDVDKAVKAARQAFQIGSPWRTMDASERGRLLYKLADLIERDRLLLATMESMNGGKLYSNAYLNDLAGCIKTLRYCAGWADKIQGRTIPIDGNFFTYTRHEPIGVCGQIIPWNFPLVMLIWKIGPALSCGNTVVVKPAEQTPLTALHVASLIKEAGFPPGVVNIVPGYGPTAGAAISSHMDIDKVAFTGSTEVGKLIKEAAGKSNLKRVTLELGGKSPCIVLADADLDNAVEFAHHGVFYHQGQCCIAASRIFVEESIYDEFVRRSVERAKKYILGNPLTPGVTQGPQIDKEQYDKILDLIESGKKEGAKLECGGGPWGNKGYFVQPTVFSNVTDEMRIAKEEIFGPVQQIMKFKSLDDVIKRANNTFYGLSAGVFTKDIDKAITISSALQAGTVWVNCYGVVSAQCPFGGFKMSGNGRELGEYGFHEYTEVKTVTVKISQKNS
Potency is read from the fitted curve at half-maximal effect.

SMILES | Potency | activity, negative = inhibition
C/C(=N\NC(=O)COc1c(C)cccc1C)c1cccs1 | inactive | –
CCOC(=O)Cc1ncccc1C(=O)Nc1ccc(OC(F)(F)F)cc1 | inactive | –
COc1ccc(CNC(=O)CN2CCC(n3nnc4cc(F)ccc43)CC2)cc1 | inactive | –
CCOc1cc(NC(=O)CCl)c(OCC)cc1NC(C)=O | 25.1 µM (active) | –
CC(Nc1oc(-c2ccccc2)nc1-c1ccccc1)c1ccccc1 (centres undefined) | inactive | –
Cc1nnc(SCc2cccc(Cl)c2)n(N)c1=O | inactive | –
O=C(O)Cc1csc(-c2cccc(Oc3ccccc3)c2)n1 | inactive | –
Cc1cccc(C)c1NC(=O)CSc1ccc([N+](=O)[O-])cn1 | inactive | –
CCN1C(=O)/C(=C2/Sc3ccccc3N2CCCS(=O)(=O)O)SC1=S | inactive | –
O=C(CCc1ccccc1)NNC(=O)c1ccc(Br)cc1 | inactive | –
O=C(CCC1CCCN(C(=O)Cc2ccc(F)cc2)C1)N1CCN(c2ccccn2)CC1 (centres undefined) | inactive | –
O=C(CCC1CCCN(Cc2ccc(O)c(Cl)c2)C1)NCc1ccccc1F (centres undefined) | inactive | –
O=C(O)Cc1ccc(-c2ccccc2)cc1 | inactive | –
COc1ccc(C(=O)N(Cc2ccc(N(C)C)cc2)C2CCS(=O)(=O)C2)cc1 (centres undefined) | 5.62 µM (active) | –
CCOC(=O)c1ccc(N2C(=O)CC(N3CC(C)OC(C)C3)C2=O)cc1 (centres undefined) | 7.94 µM (active) | –
CNc1ccc(SC#N)cc1 | 8.91 µM (active) | –
Cc1ccnc(NC(=O)Cn2ccc([N+](=O)[O-])n2)c1 | inactive | –
O=C(Nc1ccc(S(=O)(=O)Nc2ncccn2)cc1)c1cncc(Br)c1 | inactive | –
CC(=O)c1cccc(NC(=O)[C@@H](NC(N)=O)C(C)C)c1 | inactive | –
CCOC(=O)NC(=O)C(=CNc1cccc(OC)c1)C(=O)NC(=O)OCC | inactive | –
CCN(CC(=O)NCCc1ccccc1)S(=O)(=O)c1ccccc1 | 35.5 µM (active) | –
O=C(Cc1c[nH]c2ccccc12)OCCOC(=O)Cc1c[nH]c2ccccc12 | 17.8 µM (active) | –
CCCCCC(=O)Nc1ccc(C(=O)N/N=C/c2ccc([N+](=O)[O-])cc2)cc1 | inactive | –

SMILES | Potency | activity, negative = inhibition
C=CCOc1nc2c(c(=O)n(C)c(=O)n2C)n1Cc1ccc(Cl)cc1Cl | inactive | –
CCCSc1ncccc1C(=O)O | inactive | –
O=S(=O)(NCCc1ccccc1)c1ccccc1 | inactive | –
CCCCNC(=O)CSc1nc2ccc(NC(=O)CSc3nnc(COc4ccccc4C)n3C)cc2s1 | 3.55 µM (active) | –
CC1(CCC(=O)OC2CCCCC2)OCCO1 | – | -6.23% [at 13.5 µM]
O=C(O)/C=C\C(=O)Nc1ccc(OCc2ccccc2)cc1 | 25.1 µM (active) | –
COC(=O)[C@@H](NC(=O)NCc1cccc(OC)c1)C(C)C | 10 µM (active) | –
CC(C)NC(=O)CSc1nnc(COc2ccccc2Cl)o1 | inactive | –
O=C(NC1CCCCC1)C1c2ccccc2C(=O)N1Cc1ccco1 (centres undefined) | inactive | –
COCC(C)NC(=O)COc1nncc2ccccc12 (centres undefined) | inactive | –
CSc1nnc2c(n1)OC(c1ccsc1)N(C(C)=O)c1ccccc1-2 (centres undefined) | inactive | –
O=C(O)CC1S/C(=N\N=C/c2ccccc2O)N(c2ccc(O)cc2)C1=O (centres undefined) | inactive | –
C=CCn1c(-c2ccc3[nH]c(C)c(C)c3c2)n[nH]c1=S | 12.6 µM (active) | –
Fc1ccc(-c2csc(-c3ccc(C4SCCS4)cc3)n2)cc1F | inactive | –
CCOc1ccc(-n2c(O)c(/C=N/Nc3nc(C)cc(C)n3)c3ccccc3c2=O)cc1 | 5.01 µM (active) | –
COc1ccc(NS(=O)(=O)c2ccc(NC(C)=O)cc2)cc1OC | inactive | –
O=C(Nc1ccc(Cl)cn1)c1ccc2c(c1)OCCO2 | inactive | –
COC(=O)c1cc(C(=O)CSc2nc(C)cc(C)n2)ccc1O | inactive | –
Cc1noc(C)c1CCC(=O)O | inactive | –
CC1CCC(NC(=O)C2c3ccccc3C(=O)N2Cc2ccc3c(c2)OCO3)CC1 (centres undefined) | inactive | –
Cn1cnc(C(F)(F)F)c1-c1ccc([N+](=O)[O-])cc1 | inactive | –
COc1ccc(C(=O)Nc2ccc(-n3nncc3C(C)(C)C)cc2)cc1 | inactive | –
Cc1ccc(NC(=S)NCCN2CCOCC2)cc1 | inactive | –

SMILES | Potency | activity, negative = inhibition
COc1ccc(/C(O)=C2/C(=O)C(=O)N(CC3CCCO3)C2c2ccc(OC)c(OC)c2)cc1 (centres undefined) | inactive | –
Cc1cccc(OC(=O)c2sc3ncn(C)c(=O)c3c2C)c1 | inactive | –
COc1ccc(-c2nc3c(c4c2C[C@H](c2ccccc2)OC4)CN(C(=O)c2ccco2)CC3)c(C)c1 | 1.78 µM (active) | –
Cc1cnc(C(=O)OCC(=O)NCCCc2ccccc2)cn1 | inactive | –
C=CCC1CCC(=O)N2CCCC12 (centres undefined) | inactive | –
Cc1ccc(S(=O)(=O)N2CCC(C(=O)N[C@@H](C)C(=O)NCCc3ccccc3)CC2)cc1 | inactive | –
Cn1cc([N+](=O)[O-])c(C(=O)Nc2cnn(Cc3ccc(F)cc3)c2)n1 | inactive | –
CC(C)C(C)(C#N)NC(=O)CSc1nc2scc(-c3ccccc3)c2c(=O)[nH]1 (centres undefined) | 11.2 µM (active) | –
CN(C)/N=C/c1cn(-c2ccccc2)nc1-c1cccnc1 | inactive | –
COc1ccc(/C=N/NC(=O)Nc2ccc3nsnc3c2)c(OC)c1 | inactive | –
Cc1nn(C)c(C)c1Sc1ccccc1N | inactive | –
CCOc1c2ccc(C(=O)NCc3ccc(OC(F)(F)F)cc3)cc2nn1C | 3.16 µM (active) | –
COc1ccc(/C=C/NC(=O)c2ccc(OC)cc2)cc1 | 2.82 µM (active) | –
COc1ccccc1NC(=O)CCSc1nnc(-c2ccc(O)cc2)o1 | inactive | –
O=C(NC1CCCC1)C(c1ccc(N2CCOCC2)cc1)N(C(=O)c1ccco1)c1ccccc1F (centres undefined) | inactive | –
COc1ccc(C(=O)Oc2cc(/C=N/NS(=O)(=O)c3ccc(C)cc3)ccc2OC)cc1 | inactive | –
COc1cc(C(=S)NCc2ccccc2)cc(Br)c1O | 1.78 µM (active) | –
CONc1nc2nonc2nc1NOC | inactive | –
Cc1ccc(C(=O)N2CCN(C(=O)N3CCOCC3)CC2)cc1 | inactive | –
CN=C1C=C/C(=N/N=c2\ccn(O)cc2C)C=C1C | inactive | –
CC1(C)CCCC2=C1CC1C(=O)N(c3ccccc3)C(=O)C1C2 (centres undefined) | inactive | –
CCOC(=O)C1CCCN(C(=O)COc2ccc(N(C)S(=O)(=O)c3ccc(C)cc3)cc2)C1 (centres undefined) | inactive | –
CCNC(=S)Nc1ccc(OC(F)(F)F)cc1 | inactive | –

SMILES | Potency | activity, negative = inhibition
COc1ccc(NC(=O)COC(=O)c2ccncc2)c(OC)c1 | inactive | –
C=CCN(Cc1nc(-c2cc(OC)c3c(c2)OCO3)oc1C)C1CCS(=O)(=O)C1 (centres undefined) | inactive | –
COc1cccc(NC(=O)C(C)Oc2ccccc2)c1 (centres undefined) | inactive | –
COc1ccc(Nc2cc(C)nc(-n3nc(C)cc3C)n2)cc1 | inactive | –
O=C(Nn1cnc2ccccc2c1=O)c1ccccc1 | inactive | –
Cc1ccc(/C=N/NC(=O)COc2ccccc2-c2ccccc2)cc1 | inactive | –
O=S(=O)(Nc1cc(S(=O)(=O)N2CCOCC2)ccc1N1CCCC1)c1cccs1 | 0.398 µM (active) | –
CCOc1cc(C(=O)OCC(=O)Nc2cccc(C)c2)ccc1OCC(=O)N1CCOCC1 | inactive | –
COC(=O)C1(C(C)=O)CC2=CC[C@H]3C(=O)N(c4ccccc4)C(=O)[C@H]3[C@@H]2Cc2ccccc2[C@@H]1C[N+](=O)[O-] (some centres undefined) | inactive | –
CCOC(=O)/C(C#N)=C/c1ccc(OCC(=O)Nc2ccccc2)c(OC)c1 | inactive | –
O=C(N/N=C/c1cccc([N+](=O)[O-])c1)C1CC(=O)N(c2ccc(Br)cc2)C1 (centres undefined) | inactive | –
COC(=O)/C(=C1\Oc2ccc(C(C)(C)C)cc2S1)C(F)(F)F | inactive | –
O=C(CSc1nc2cc3c(cc2c(=O)n1CCC1=CCCCC1)OCO3)NCc1ccco1 | inactive | –
C=CCN1C2CCCC1CC(NC(=S)Nc1cccc(OC)c1)C2 (centres undefined) | inactive | –
CCCc1nc2ccccc2c(C(=O)OCC(=O)c2ccc3c(c2)NC(=O)CO3)c1CC | inactive | –
Cc1ccccc1Nc1nc(N)nc(CSc2ccccc2)n1 | inactive | –
Cc1cc(NC(=O)CCC2COc3ccccc3O2)no1 (centres undefined) | inactive | –
Cn1c(CCC(=O)Nc2ccccc2F)nnc1SCC(=O)Nc1ccccc1Cl | inactive | –
COc1ccc(C(=O)NCC(=O)N/N=C/c2ccc([N+](=O)[O-])s2)cc1OC | inactive | –
COc1cccc(NS(=O)(=O)c2ccc3[nH]cc(C(=O)NCCCOC(C)C)c(=O)c3c2)c1 | 11.2 µM (active) | –
CC(=O)Nc1ccc(NC(=S)NC(=O)c2ccc([N+](=O)[O-])c(C)c2)cc1 | inactive | –
CCN1C(=O)/C(=C2\SC(N3CCCCC3)=NC2=O)c2ccccc21 | 10 µM (active) | –
S=C(Nc1cccc(Br)c1)N1CCn2cccc2C1c1cccnc1 (centres undefined) | inactive | –

SMILES | Potency | activity, negative = inhibition
Cn1nnnc1-c1cc(Cl)cc(Cl)c1 | inactive | –
O=C(CCN1C(=O)/C(=C/c2cccs2)SC1=S)NNC(=O)c1cccc(O)c1 | inactive | –
COc1ccccc1NC(=O)CSc1nnc(Cc2cccn2C)n1-c1ccc(F)cc1 | 17.8 µM (active) | –
CCO[C@H]1OC(C(=O)N2CCN(Cc3ccccc3)CC2)=C[C@@H](c2cn(C(C)=O)c3ccccc23)[C@@H]1CCCO | inactive | –
C=CCOC(=O)C1=C(C)NC(SCC(=O)OCC)=C(C#N)C1c1ccc(C)cc1 (centres undefined) | inactive | –
COc1ccc(OC)c(C(=O)c2ccc(C(=O)O)cc2)c1 | inactive | –
O=C(c1ccc(S(=O)(=O)c2ccccc2)cc1)N1CCCCCC1 | inactive | –
COc1cccc(OC)c1CN(C)C(=O)c1cnccc1C(F)(F)F | inactive | –
COc1cc(CNCCN(C)C)ccc1OCc1c(F)cccc1Cl | inactive | –
Cc1noc(/C=C/c2ccco2)c1S(=O)(=O)N1CCC(C(=O)Nc2ccc(Cl)cn2)CC1 | 15.8 µM (active) | –
CCc1ccc(Oc2nc([N+](=O)[O-])nn2C)cc1 | inactive | –
COc1ccc(-c2nc(CS(=O)CC(=O)N3CCc4ccccc4C3)c(C)o2)cc1 (centres undefined) | 25.1 µM (active) | –
O=C1CS(=O)CN1c1ccc(Oc2ccccc2)cc1 (centres undefined) | inactive | –
O=C(Nc1ccc(F)c([N+](=O)[O-])c1)C1CC(=O)N(Cc2ccccc2)C1 (centres undefined) | inactive | –
CCOc1ccc(S(=O)(=O)Nc2nc3cc(OC)ccc3s2)cc1 | inactive | –
Cn1cccc1C(=O)N1CCC[C@@]2(CCN(Cc3nccs3)C2)C1 | inactive | –
CCc1ccc(/C=C2\SC(N3CCOCC3)=NC2=O)cc1 | inactive | –
COc1ccccc1Cn1c(C)nnc1-c1cnn(C)c1N | inactive | –
COc1ccc2nc(Nc3nc(-c4cc5ccccc5oc4=O)cs3)sc2c1 | inactive | –
Cn1nnnc1SCC(=O)NNC(=O)c1ccc(Br)cc1 | inactive | –
CCOC(=O)c1ccc(N2C(=O)CC(N3CCN(C(=O)c4ccccc4)CC3)C2=O)cc1 (centres undefined) | 3.55 µM (active) | –
CC(C)OCCCNC(=O)c1ccc(C2SCC(=O)N2Cc2ccco2)cc1 (centres undefined) | 10 µM (active) | –

Source: PubChem BioAssay AID1030 (National Center for Advancing Translational Sciences (NCATS), 2008)
